From PubChem BioAssay
DT40 TDP1 no CPT – qHTS for Inhibitors of human tyrosyl-DNA phosphodiesterase 1 (TDP1): qHTS in cells in absence of CPT. DT40 Tdp1-/- hTDP1 cells, no CPT, ATP luminescence, 48 h. Potency, µM (highest dose often 46.2 µM), without a hit: at the top dose activity change, negative = growth inhibition, hits mostly inhibitors. 420,000 tested, 15% active; further: potency means the concentration at half of the fitted maximal effect; on the % scale 0 is the no-effect control and ±100 the full control effect; nearly all actives have a fitted effect of over 55% in size
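Growth of hTDP1-complemented DT40 Tdp1-knockout cells is measured by ATP luminescence after at least 48 hr compound exposure at 37 °C, with DMSO substituting for the 20 nM CPT used in the parallel screen.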
TDP1 block – qHTS Assay for Inhibitors of Tyrosyl-DNA Phosphodiesterase (TDP1) | Potency, µM (titrated, usually from 130 µM), for inactives: at the top dose activity change, negative = inhibition, actives largely listed as inhibitors | 350,000 tested, 0.28% active | recombinant TDP1, AlphaScreen DNA substrate cleavage; further: potency means the concentration at half of the fitted maximal effect; on the % scale 0 is the no-effect control and ±100 the full control effect; nearly all actives have a fitted effect of over 40% in size
Target sequence (Q9NUW8 whole entry, looked up): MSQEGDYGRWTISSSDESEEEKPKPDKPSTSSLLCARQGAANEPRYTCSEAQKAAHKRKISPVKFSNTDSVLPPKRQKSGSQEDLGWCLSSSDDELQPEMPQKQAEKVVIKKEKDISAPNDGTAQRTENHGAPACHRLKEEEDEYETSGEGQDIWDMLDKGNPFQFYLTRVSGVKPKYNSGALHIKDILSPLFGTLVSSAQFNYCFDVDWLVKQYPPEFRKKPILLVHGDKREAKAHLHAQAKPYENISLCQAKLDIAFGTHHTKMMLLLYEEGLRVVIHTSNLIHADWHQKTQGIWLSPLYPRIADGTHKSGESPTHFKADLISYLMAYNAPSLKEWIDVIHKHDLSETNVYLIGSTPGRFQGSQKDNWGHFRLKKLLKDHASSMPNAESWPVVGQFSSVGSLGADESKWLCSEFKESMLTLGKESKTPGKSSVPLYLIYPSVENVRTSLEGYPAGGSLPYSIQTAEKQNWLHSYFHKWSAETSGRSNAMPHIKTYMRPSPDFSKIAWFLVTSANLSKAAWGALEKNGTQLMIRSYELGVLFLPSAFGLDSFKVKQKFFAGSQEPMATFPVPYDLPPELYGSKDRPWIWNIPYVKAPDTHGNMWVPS
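Signal: AlphaScreen proximity between streptavidin donor and anti-FITC acceptor beads on intact substrate. Reaction: Tdp1 1 nM, substrate 15 nM final, 5 min RT after 15 min compound preincubation.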
HepG2 viability – qHTS for Inhibitors of TGF-b: Cytotox Counterscreen | HepG2 CAGA-GFP viability, ATP luminescence, 18 h | Potency, µM (series often up to 46.1 µM), inactives show at the highest dose activity change, negative = cytotoxicity, hits mostly cytotoxic | 410,000 tested, 0.76% active; further: potency means the concentration at half of the fitted maximal effect
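HepG2 CAGA-GFP cells (1000/well, DMEM with 1% FBS) received compound, then TGF-beta at 500 pg/mL final, and were incubated 18 hours at 37 degrees C. Viability was read by CellTiter-Glo luminescence. Media-only wells were set as complete cell-killing and DMSO as no toxicity.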
IL-1B inflam inh – qHTS for Inhibitors of Inflammasome Signaling: IL-1-beta AlphaLISA Primary Screen; THP-1 LPS/ATP IL-1B secretion, AlphaLISA, 16 h; hits give low values; activity change, % at 57.5 µM; 360,000 tested, 4.7% active; AID 743279, 2014; in the data active means activity change below about -50%; inconclusive means mostly about -30% to -49%; further: on the % scale 0 is the no-effect control and ±100 the full control effect
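Secreted IL-1B measured by AlphaLISA bead assay after 16 h compound exposure of THP-1 cells; compounds (final up to 57.5 uM) added 1 h before LPS (250 ng/mL) and ATP (1.25 mM) stimulation; lower signal means less secretion.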
DT40 TDP1 CPT – qHTS for Inhibitors of human tyrosyl-DNA phosphodiesterase 1 (TDP1): qHTS in cells in presence of CPT. chicken DT40 Tdp1-/-;hTDP1 cells + 20 nM CPT, ATP luminescence, 48 h. Potency, µM (top dose mostly 46.2 µM), inactives show at the highest dose activity change, negative = growth inhibition, actives largely listed as inhibitors. 420,000 tested, 12% active. AID 686979, 2013; further: potency means the concentration at half of the fitted maximal effect; on the % scale 0 is the no-effect control and ±100 the full control effect; nearly all actives have a fitted effect of over 55% in size
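Cell growth measured by CellTiter-Glo luminescence after a minimum 48 h, 37 C compound exposure with 20 nM CPT in Tdp1-knockout DT40 cells stably expressing hTDP1, seeded 400/well; qHTS titration format.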
TGFb inhibitor – qHTS for Inhibitors of TGF-b. HepG2 CAGA-GFP TGF-b/SMAD3 reporter, GFP fluorescence, 18 h; TGF-beta stimulated, 500 pg/mL final. Potency, µM (doses to about 46.1 µM), without a hit: at the highest dose activity, negative = inhibition, most hits filed as inhibitors. 410,000 tested, 1.2% active. AID 588855, 2011; further: potency means the concentration at half of the fitted maximal effect; on the % scale 0 is the no-effect control and ±100 the full control effect; nearly all actives have a fitted effect of over 65% in size
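First, reporter cells (HEPG2 CAGA-GFP) rested 2 h at 37 degrees C. Next, compounds were pinned in and TGF-beta added to 500 pg/mL final. After 18 h, GFP was imaged per cell and summed per well.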
* marks the source's active call; other numbers are inactive results; ? = inconclusive; nt = no result given; [ ] = another dose, or the depositor's remark. An excerpt weighted towards active compounds, which were near 18% of everything screened. Unless noted, the call rests on the fitted dose curve; in most records, active means well fitted curve in the direction sought with a large enough effect; inconclusive means small, poorly fitted or top-dose-only effect, or another doubt; inactive means no such curve, though single readings can be large; an effect the other way counts as inactive or inconclusive.

SMILES	DT40 TDP1 no CPT	TDP1 block	HepG2 viability	IL-1B inflam inh	DT40 TDP1 CPT	TGFb inhibitor
Cc1cccc(N(Cc2ccccc2)C(=O)CN2C(=O)NC3(CCCC3)C2=O)c1	?	3.9%	14.6%	-20.8	-25.3%	21.9%
COc1ccc(NC(=O)CN(C)C(=O)c2ccc3c(c2)S(=O)(=O)N=C2CCCCCN23)cc1	10.7%	2.5%	2.8%	-3.1	1.2%	-1.1%
Cc1ccc(C(=O)N/N=C/c2ccc(-c3ccccc3[N+](=O)[O-])o2)cn1	?	5.4%	-22.4%	8.6	20.6µM*	2.5%
O=C1/C(=C\c2cccnc2)CCc2ccccc21	18.4µM*	3.1%	-37.1%	-110.6*	13µM*	?
COC(=O)[C@@]1(C)[C@H]2C(=O)N(C)C(=O)[C@H]2[C@H]2CN=C(SCc3ccc(Cl)cc3)N21	-10.8%	1.1%[56.1 µM]	-13.6%	-3.1	-9.8%	2.6%
COc1ccc2cc(CN(Cc3ccco3)Cc3nnnn3C3CCCCC3)c(=O)[nH]c2c1	?	5.7%	-2.6%	-51.4*	25.9µM*	?
CCOc1ccc2nc(NC(=O)C3CCCN(S(=O)(=O)c4cccc5nonc45)C3)sc2c1 (configuration not stated)	16.4µM*	5.3%	-4.6%	-11.3	?	-9.5%
COc1ccccc1-c1cc(C(=O)N2CCN(S(=O)(=O)c3ccc(C)cc3)CC2)[nH]n1	?	nt	-0.5%	-10.5	23.1µM*	10.0%
COCCOC(=O)C1=C(C)NC(=O)NC1c1cn(-c2ccccc2)nc1-c1cccs1 (configuration not stated)	-24.2%	3.8%	5.1%	-4.0	-0.9%	15.0%
C1=Nc2ccccc2/C1=C/c1ccccc1	12.6µM*	nt	-14.5%	nt	4.47µM*	-8.9%
COc1ccc(C2=C(C)C(N3CCN(c4ccc(OC)cc4)CC3)=NS2(=O)=O)cc1	-5.6%	0.0%	-20.1%	nt	-4.0%	-27.9%
c1ccc(-c2nc(NCC3CCCO3)c3oc4ccccc4c3n2)cc1 (configuration not stated)	?	-3.0%	-2.1%	3.6	-19.7%	21.1%
CN(C)C(=O)c1c([N+](=O)[O-])ncn1C	-13.2%	0.0%	-35.6%	7.3	-0.5%	-17.8%
Cc1ccc(C(=O)OCC(=O)Nc2cc(Cl)ccc2C#N)o1	-5.1%	nt	-5.9%	3.9	-9.4%	1.2%
Cc1ccccc1CC1(CO)CCCN(C(=O)c2ccc3ncccc3c2)C1 (configuration not stated)	14.6µM*	4.8%	-2.9%	26.9	6.51µM*	-29.9%
CN(CCc1ccccc1)C(c1cc2ccccc2o1)c1nnnn1C(C)(C)C (configuration not stated)	?	nt	nt	1.5	?	nt
COc1ccccc1-c1cnc(C(O)c2c(C)cc(C)cc2C)[nH]1 (configuration not stated)	?	nt	0.8%	19.5	?	28.0%
N#C/C(=C\c1ccc([N+](=O)[O-])cc1)c1ccccn1	23.1µM*	10.0%	-28.2%	-73.1*	?	5.5%
C=CCn1c(O)c(C=Nc2ccc(CN3CCCCC3)cc2)c(=O)[nH]c1=S	?	4.7%	-3.3%	nt	4.9%	5.4%
COC(=O)c1cc(S(=O)(=O)NC2CCCCC2)cn1C	-7.5%	1.1%	-6.5%	-10.4	-10.7%	5.9%
Cc1onc(-c2c(F)cccc2Cl)c1C(=O)NC1CCCCCC1	29.1µM*	nt	-4.0%	1.2	?	-8.5%
Cn1cnc([N+](=O)[O-])c1S(=O)(=O)Oc1ccc(Cl)cc1	2.06µM*	nt	22.4µM*	-97.3*	0.651µM*	?
CC1C(=O)OC2CC34C5CC(C(C)(C)C)C36C(OC(=O)C6O)OC4(C(=O)O5)C21O (configuration not stated)	-3.6%	9.0%[56.1 µM]	nt	nt	7.7%	nt
COc1ccc(NC(=O)Cc2ccc(-c3ccccc3)cc2)cn1	11.6µM*	7.5%	19.0%	36.7	13µM*	-12.6%
O=C(c1cccc(F)c1)N1CCC2(CCCN(c3cccc(-c4ccccc4)c3)C2)CC1	?	nt	nt	nt	-3.5%	nt
SMILES	DT40 TDP1 no CPT	TDP1 block	HepG2 viability	IL-1B inflam inh	DT40 TDP1 CPT	TGFb inhibitor
C=CCNC(=S)NNC(=O)c1ccc(OCC)cc1	20.6µM*	5.9%	5.1%	2.6	?	-26.4%
Nc1ccn([C@@H]2O[C@H](CNCc3cnc(N4CCOCC4)nc3)[C@@H](O)[C@H]2O)c(=O)n1	2.4%	nt	4.9%	14.0	1.8%	19.7%
COc1ccc(CCNC(=O)CCc2c(C)nc3cc(-c4ccccc4)nn3c2C)cc1OC	25.9µM*	3.5%	-27.6%	nt	16.4µM*	-25.1%
O=C(COC(=O)c1ccccn1)Nc1nc(-c2cccc([N+](=O)[O-])c2)cs1	18.4µM*	1.9%	-27.5%	-29.9	?	-16.6%
COc1ccc(OC(=O)c2nc(SCc3ccccc3C)ncc2Cl)cc1	-21.2%	4.7%	-0.9%	nt	-17.1%	-13.5%
CCn1c(SCC(=O)Nc2nccc(C)n2)nc2ccccc21	8.2%	-5.7%	10.4%	31.3	-11.1%	5.4%
COc1cccc(Cn2c(=O)n(-c3ccc(Br)cc3F)c(=O)c3sc4ccccc4c32)c1	?	-1.8%	3.4%	nt	9.2µM*	1.4%
CCCCCCn1c(=O)n2n(c1=O)C[C@]1(OC(=O)NCc3ccccc3)CN(S(=O)(=O)c3ccc(C)cc3)C[C@]1(O)C2	14.6µM*	nt	-15.1%	-23.8	?	?
CCn1cc(C2N3CC4(CC)CN2CC(CC)(C3)C4=O)c2ccccc21 (configuration not stated)	18.4µM*	7.0%	-2.8%	nt	?	-4.7%
CCCCCCCCOC(=O)C[N+](C)(C)C/C=C(/C)Cl	10.3µM*	-3.1%	4.2%	-17.8	16.4µM*	-0.2%
